# According to PubChem BioAssay (NCATS):
# Results filed as inconclusive are left out. Values without a mark were called inactive. The source made the active and inactive calls. Calls follow the shape of the dose curve; as a rule, active = well fitted cell-killing curve with a large enough effect; inconclusive = small, poorly fitted or top-dose-only effect; inactive = no such curve, though single readings can be large or run the other way. Bridge positions count the residues as written; N and C are the ends. Square brackets hold non-standard residues; d marks the D form. Side chains are listed from the residue outwards. Peptide text beside a SMILES is read from it. * marks the point of attachment. Phg(4-OMe) = COc1ccc([C@H](N)C(=O)O)cc1; d(aIle) = CC[C@H](C)[C@@H](N)C(=O)O; d(aThr) = C[C@@H](O)[C@@H](N)C(=O)O; NMeF = CN[C@@H](Cc1ccccc1)C(=O)O; Isobutyryl = CC(C)C(=O)*
# Assay: MCF7 Cancer Cell Toxicity qHTS against the NCATS CANVASS Library (AID 1347369)
# Conditions: MCF7 viability, ATP luminescence (CellTiter-Glo), 72 h; series mostly up to 46 µM; activity change, negative = cytotoxicity: at the top concentration
# How it was run: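 Cytotoxicity was measured as CellTiterGlo luminescence (ATP) after 72 h at 37 °C. The cells were MCF7 at 500 per well, with an 11-point compound concentration series.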
# % is scaled to controls: 0 for no effect and ±100 for the full control effect.
SMILES,"activity change, negative = cytotoxicity [%]",outcome
CC(C)=CCC[C@]12c3cc4c(cc3CC[C@@]1(C)[C@H](C)CC[C@@H]2O)[nH]c1ccccc14,-15.3,–
C=C1CC[C@@H](Br)C(C)(C)[C@]12CC=C(C)C(=O)C2,-20,–
C=CC(CCCCC)C1C(=O)NC(=O)C1C(=O)C1C(/C=C/C)C=CC2CC(C(=O)O)CC(C)C21 (centres undefined),-16.2,–
C=C[C@@]1(C)CC[C@@H]([C@H](C)C(=O)/C=C/C(C)(C)O)O1,-29.6,–
O=C1CC2OCC=C3CN4C5CC3C2[C@@H]2N1c1ccccc1[C@]52C[C@@H]4C1=C[C@H]2C3CC4N(CC[C@@]45c4ccccc4N(C1=O)[C@@H]25)C/C3=C/CO (some centres undefined),-1.17,–
C=C1CC[C@@H](O[C@H]2C[C@@](O)([C@H](C)NC(=O)c3[nH]c(C)c(Cl)c3Cl)[C@H](O)[C@@H](C)O2)[C@@H]2C=C[C@H](C)C(/C(O)=C3/C(=O)[C@H](C(C)C)N([C@@H]4O[C@H](C)[C@H](OC(N)=O)[C@H](OC(C)=O)[C@@H]4OC)C3=O)[C@@H]12 (some centres undefined),–,inactive
CC[C@H](C)[C@H]1NC(=O)[C@@H](NC(=O)C(C)C)[C@@H](C)OC(=O)[C@H](COC(=O)CNC(C)=O)NC(=O)[C@@H]([C@@H](C)O)NC(=O)[C@H](Cc2ccccc2)N(C)C(=O)[C@H](c2ccc(OC)cc2)NC1=O (Isobutyryl-T[d(aIle)][Phg(4-OMe)][NMeF][d(aThr)]S([Gly-Ac]); ester 1-C),–,inactive
C=C(C)CC[C@H](Cc1c(O)cc(O)c2c1O[C@H](c1ccc(O)cc1)CC2=O)C(=C)C,4.39,–
COc1c(O)cc2c(c1O)C(=O)c1c(coc1C)C2=O,–,inactive
